Active and inactive are the calls of the source. Calls follow the shape of the dose curve; as a rule, active = well fitted inhibition curve with a large enough effect; inactive = flat fitted curve, though single readings scatter. Square brackets hold non-standard residues; d marks the D form. Peptide text beside a SMILES is read from it. Dolaproine = CO[C@@H]([C@@H]1CCCN1)[C@@H](C)C(=O)O; Dil = CC[C@H](C)[C@H](NC)[C@@H](CC(=O)O)OC; NMeV = CN[C@H](C(=O)O)C(C)C
Assay: Identification of antibody-drug conjugate (ADC) payloads which are substrates of ATP-binding cassette drug efflux transporters: ABCB1-HeLa-KB-8-5-11 cell line with tariquidar
Conditions: KB-8-5-11 (P-gp) + tariquidar, viability, CellTiter-Glo, 48 h
Text: Antibody-drug conjugates (ADCs) feature an antibody recognizing a specific protein joined to a potent toxic payload. Numerous antibody-drug conjugates have received FDA approval; however, clinical resistance arises. Resistance mechanisms include decreased expression or mutation of the antibody target, impaired payload release, or increased expression of ATP-binding cassette (ABC) efflux transporters associated with multidrug resistance. We therefore sought to characterize the interaction of ABC multidrug transporters with ADC payloads. We performed a high-throughput screen with 27 common ADC payloads using cells lines expressing ABC transporters P-glycoprotein (P-gp, encoded by ABCB1) or ABCG2 (encoded by ABCG2). Confirmatory assays were also performed using cells transfected to express P-gp, ABCG2, or MRP1 (encoded by ABCC1). Several commonly used ADC payloads were substrates of P-gp, including calicheamicin gamma1, monomethyl auristatin E, DM1, and DM4. All the pyrrolobenzodiazepines tested - SJG136, SGD-1882, SG2057, and SG3199 - were substrates of P-gp, ABCG2, and MRP1. […] These findings highlight the risk of transporter-mediated resistance with certain ADC payloads and underscore the importance of selecting payloads that evade ABC transporter recognition in future ADC development.
HEK-293 cells were transfected with empty vector (pcDNA) or vector containing the human ABCB1 (MDR-19), ABCG2 (R-5), or ABCC1 gene (MRP1) and were maintained in EMEM with 2 mg/mL G418 added to maintain transporter expression. The HeLa derivative KB-3-1 and the P-gp overexpressing KB-8-5-11 subline were maintained in DMEM; KB-8-5-11 additionally received 100 ng/mL colchicine. H460 parental cells were obtained from the Division of Cancer Treatment and Diagnosis Tumor Repository, National Cancer Institute at Frederick, MD and were cultured in RPMI. The ABCG2 expressing subline H460 MX20 was generated by selecting H460 cells in 20 nM mitoxantrone. Media in all cases was supplemented with 10% FBS and 1% penicillin-streptomycin. We explored 27 common ADC payloads, in two orthogonal, paired cell line sets-a drug selected and transfected set for each transporter--to identify substrates of the ABC transporters P-gp and ABCG2. Compounds were sourced from Levena Biopharma (San Diego, CA), Selleck Chem (Houston, TX), ChemieTek (Indianapolis, IN), or Microsource Discovery Systems (Gaylordsville, CT). Screening was performed as previously described. Briefly, cells were plated at a density of 500 cells/well in 1536 well plates with compounds added using a 1536-head pin tool (Kalypsys, San Diego CA). Cells were incubated with cytotoxic drugs and processed with CellTiter Glo reagent (Promega, Madison, WI) to determine viability after 48 hours. P-gp substrates were identified by comparing compound activity between paired sets of low-expressing (sensitive) and over-expressing (resistant) cell lines.

SMILES: CC[C@H](C)[C@@H]([C@@H](CC(=O)N1CCC[C@H]1[C@H](OC)[C@@H](C)C(=O)N[C@@H](Cc1ccccc1)C(=O)O)OC)N(C)C(=O)[C@@H](NC(=O)[C@@H](NC)C(C)C)C(C)C (H-[NMeV]V[Dil][Dolaproine]F-OH)
- Potency: 37.5 nM (active)

SMILES: Cc1nc(Nc2ncc(C(=O)Nc3c(C)cccc3Cl)s2)cc(N2CCN(CCO)CC2)n1
- Potency: 13300 nM (active)

SMILES: COc1cccc2c1C(=O)c1c(O)c3c(c(O)c1C2=O)C[C@@](O)(C(=O)CO)C[C@@H]3O[C@H]1C[C@H](N)[C@H](O)[C@H](C)O1
- Potency: 236 nM (active)

SMILES: CC[C@H](C)[C@@H]([C@H](N)CC(=O)N1CCC[C@H]1[C@H](OC)[C@@H](C)C(=O)N[C@@H](Cc1ccccc1)c1nccs1)N(C)C(=O)[C@@H](NC(=O)[C@H](C(C)C)N(C)C)C(C)C
- Potency: 0.0472 nM (active)

SMILES: CC[C@]1(O)CC2CN(CCc3c([nH]c4ccccc34)[C@@](C(=O)OC)(c3cc4c(cc3OC)N(C)[C@H]3[C@@](O)(C(=O)OC)[C@H](OC(C)=O)[C@]5(CC)C=CCN6CC[C@]43[C@@H]65)C2)C1 (stereo partly drawn)
- Potency: 6.7 nM (active)

SMILES: COC(=O)c1cc2c3c(cc(O)c2[nH]1)N(C(=O)c1cc2cc(OC)c(OC)c(OC)c2[nH]1)CC3CCl (stereo not drawn)
- Potency: 0.6 nM (active)

SMILES: COc1ccc(C2=CN3C(=O)c4cc(OC)c(OCCCOc5cc6c(cc5OC)C(=O)N5C=C(c7ccc(N)cc7)C[C@@H]5C=N6)cc4N=C[C@H]3C2)cc1
- Potency: 59.4 nM (active)

SMILES: CCc1c2c(nc3ccc(O)cc13)-c1cc3c(c(=O)n1C2)COC(=O)[C@]3(O)CC
- Potency: 298 nM (active)

From PubChem BioAssay AID2202239 (National Center for Advancing Translational Sciences (NCATS), 2025)
